Screen size: about 340,000 compounds; about 420 (0.12%) were called active. Inconclusive results (about 10%) are left out. The call rests on the fitted dose curve; in most records, active means well fitted activation curve with a large enough effect; inconclusive means small, poorly fitted or top-dose-only effect, or another doubt; inactive means no such curve, though single readings can be large or run the other way; cell line not stated here. The list comes from a sample in which actives are over-represented; it also holds similar structures and randomly drawn compounds.
Assay: qHTS for Agonist of gsp, the Etiologic Mutation Responsible for Fibrous Dysplasia/McCune-Albright Syndrome: qHTS; further: nearly all actives have a fitted effect of over 60% in size;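 on activation (cAMP increase): phosphodiesterase inhibitor Ro 20-1724 added with compounds to block cAMP breakdown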
Settings: gsp mutant cells, cAMP HTRF, 30 min; series mostly up to 76.9 µM; activation (cAMP increase): at the top concentration
Description: McCune-Albright syndrome (MAS) is a rare disease caused by somatic mutations in Gsgsp), a widely expressed protein central in signal transduction from G-coupled protein receptors (GPCRs). The disease symptoms are diverse, owing to the fact that the patients are mosaics with varying degrees of tissue involvement. Greater than 90% of the mutations in Gs in MAS occur at the R201 position and are equally divided between R201H and R201C. The R201 residue is central in the intrinsic GTPase activity of Gs and the H and C mutations lead to loss of, or impairment of, the GTPase activity. The intrinsic GTPase activity is necessary to terminate the interaction between Gs and adenylate cyclase, and to terminate the cAMP-mediated signaling of the given GPCR pathway. Thus, these activating mutations lead to ligand-independent activation of GPCR pathways. The tissue phenotype is determined by the role of Gs in the function of a given cell, and excess Gs/cAMP signaling in that cell. For example, pituitary somatotrophs overproduce growth hormone in a growth hormone releasing hormone-independent fashion, and gigantism/acromegaly ensues. Skeletal stem cells in the bone marrow behave as if they are under constant parathyroid hormone stimulation and fail to differentiate into osteoblasts and osteocytes, and proliferate as immature osteogenic cells and lead to the marrow fibrosis of fibrous dysplasia of bone. The goal of this project is to identify molecules with stimulatory activity at gsp mutations that will not only allow for in-depth study of the underlying molecular and cellular pathophysiology, but also serve as compounds from which drugs to treat FD/MAS can be developed NIH Chemical Genomics Center [NCGC] NIH Molecular Libraries Probe Centers Network [MLPCN] MLPCN Grant: IRP-FT-DE-2011-01 Assay Submitter (PI): Michael Collins, NIDCR
1.#Seed 2000 cells/well in 6 ul DMEM 10% FBS, 1% Pen/Strep, 0.5 mg/ml G418 2.#Incubate 16-24 hr at 37C, 5% CO2, 95% humidity 3.#Aspirate leaving 1 ul residual volume 4.#Dispense 5 ul/well DPBS + 1 mM CaCl2, 0.5 mM MgCl2, 0.05% BSA, 0.005% Tween 20 5.#Aspirate leaving 2 ul residual volume 6.#Dispense 23 nl/well compounds in DMSO 7.#Dispense 1 ul/well 300 uM Ro-20174 in DMEM 10% FBS 8.#Incubate 30 min at 37C, 5% CO2, 95% humidity 9.#Dispense 1.5 ul/well HTRF reagent: cAMP-d2 in lysis buffer 10.#Dispense 1.5 ul/well HTRF reagent: anti-cAMP antibody-K in lysis buffer 11.#Incubate 30 min at room temperature 12.#Detect HTRF signal using EnVision plate reader
Potency means the concentration at half of the fitted maximal effect.

Activation (cAMP increase), inactive:
Cc1ccc(CCNC(=O)CN2C(=O)CSc3ccc(S(=O)(=O)N4CCOCC4)cc32)cc1 -42.1%, CC(C)N=C1CCCC1C(=S)SSC(=S)C1CCCC1=NC(C)C (stereo unspecified) -39.5%, CC(C)CCOc1ccc(C(=O)Nc2cc(S(=O)(=O)N3CCOCC3)ccc2N2CCOCC2)cc1 -108%, NC(=O)Cc1ccc2sc(-c3ccccc3)nc2c1 -43.9%, COc1ccc(S(=O)(=O)N(C)C)cc1NC(=O)COC(=O)c1n[nH]c2ccccc12 -50%, Cn1c(CCN2CCN(c3ccccn3)CC2)nc2cc(NS(=O)(=O)c3ccc(F)cc3)ccc21 -10.2%, CC1(C)OC(=O)C2=C(CC(c3ccccc3)OC2CCc2ccccc2)O1 (stereo unspecified) -70.3%, CCOC(=O)CNC(=O)CSc1ccc2nnc(-c3cccnc3)n2n1 37.7% [at 15.4 µM], COc1ccc(NC(=O)CCCOc2ccc(C(C)=O)cc2)cc1S(=O)(=O)N1CCCCC1 -9.18%, COC(=O)c1ccccc1N=NNc1ccc([N+](=O)[O-])cc1 -6.79%, Cc1ccc(C(=O)NC(C)C(c2cccs2)N2CCOCC2)cc1C (stereo unspecified) -240%, CC1(C2CC2)NC(=O)N(CC(=O)N2CCN(c3ccccc3F)CC2)C1=O (stereo unspecified) 0.197%, CN(C(=O)COc1nnc(-c2cccs2)c(-c2cccs2)n1)c1ccccc1 -47.1%, Cc1ccc([C@H]2N[C@]3(CCCN(CC4CCCCC4)C3=O)[C@H]3C(=O)N(Cc4ccccc4)C(=O)[C@@H]23)cc1 0.257%, CCOC(=O)C=Cc1ccc(C(=O)OCC)[nH]1 -46.9%, COc1ccc(S(=O)(=O)N2CCN(CC(=O)N3CCNC3=O)CC2)cc1OC -61.6%, COc1ccc(S(=O)(=O)N2CCC(C(=O)NCCC(=O)Nc3ccccc3OC)CC2)cc1 -127%, Cc1cc(C)nc(N/N=C/c2ccc([N+](=O)[O-])o2)n1 45%, CCc1ccc(S(=O)(=O)N/N=C\c2ccc([N+](=O)[O-])o2)cc1 -10.5%, C=CCn1nc(C(=O)OCC)cc1-c1sc(NC(=O)c2ccccc2)nc1C -3.53%, CC1CC(NC(=S)N(C)C)CC(C)(C)C1 (stereo unspecified) -1.96%, CCOc1cc(/C=N/NC(=O)c2ccncc2)cc(Br)c1O -82.6%, CSc1ncnc2c1ncn2CCCNCC(C)c1ccccc1 (stereo unspecified) -17.8%, Cc1nnc(SC(C)C(=O)c2c[nH]c3ccccc23)n1C1CC1 (stereo unspecified) 2.61%, CCN(CC)C(=O)C1=C(C)N(Cc2ccc(OC)cc2)C(=O)C(CC(=O)NCCCCc2ccccc2)C1 (stereo unspecified) -64.5%, Cc1cccn2c(=O)c3cc(C#N)c(=NC(=O)c4cccnc4)n(CC4CCCO4)c3nc12 (stereo unspecified) 26.8%, O=C1C(=O)N(CCCN2CCOCC2)C(c2ccc([N+](=O)[O-])cc2)/C1=C(\O)c1ccc2c(c1)OCCO2 (stereo unspecified) -0.162%, O=C1CC[C@@H](C(=O)N2CSC[C@@H]2C(=O)Nc2ccc(C(F)(F)F)cc2)N1 -72.2%, COc1ccc(C(=O)NC(C)CCc2ccccc2)c(OC)c1 (stereo unspecified) 17.8%, CCc1cccc(CC)c1N1C(=O)CC(Sc2ccccc2N)C1=O (stereo unspecified) -34.3%, O=C(NCCN1CCOCC1)C1CCN(S(=O)(=O)c2ccccc2)CC1 10.7%, CC1CCCC(C)N1C(=O)COC(=O)c1ccccc1C(=O)c1ccccc1 (stereo unspecified) -62.2%, COC(=O)C(Cc1c[nH]c2ccccc12)NC(=O)CCNC(=O)c1ccco1 (stereo unspecified) 1.54%, COc1ccc(OC)c(NC(=O)C2CCCN2S(=O)(=O)c2ccc3c(c2)CC(C)N3C(C)=O)c1 (stereo unspecified) -22.5%, NC(=S)NN=Cc1ccc(OC(=O)COc2cc(Cl)c(Cl)cc2Cl)cn1 -7.4%, CCN(CC)C(=O)C1=C(C)N(Cc2ccc(OC)cc2)C(=O)C(CC(=O)NCc2ccco2)C1 (stereo unspecified) -33.1%, CC1C(=O)N(Cc2cn(CC3CCCCC3)nn2)CCS(=O)(=O)N1Cc1ccc(-c2cccc(N(C)C)c2)cc1 (stereo unspecified) -37.2%, CSc1ncnc2c1ncn2CCCNCC1CCCCC1 -41.1%, O=C1[C@H]2[C@@H](c3ccc(C(F)(F)F)cc3)N[C@]3(CCCN(Cc4ccc(Cl)cc4)C3=O)[C@H]2C(=O)N1Cc1ccccc1 1.18%, COC(=O)c1ccccc1NC(=S)NC(=O)c1ccccc1F 3.68%, COc1ccc(-c2ccc(CN3C(C(C)C)C(=O)N(Cc4cn(CC5CCCCC5)nn4)CCS3(=O)=O)cc2)cn1 (stereo unspecified) 4.31%, CCOc1ccc(S(=O)(=O)NCCC(=O)NNC(=O)c2ccc(F)cc2)cc1 6.08%, CCN(Cc1ccncc1)C(=S)Nc1ccccc1C 3.88%, CC(OC(=O)c1ccc(NC(=O)CC#N)cc1)C(=O)Nc1ccc(S(=O)(=O)N2CCCC2)cc1 (stereo unspecified) -14.8%, Cc1ccccc1-c1ccc2c(c1)O[C@@H](CN(C)Cc1ccc(C(=O)O)cc1)[C@@H](C)CN([C@H](C)CO)S2(=O)=O 9.04%, O=S(=O)(c1cccc(C(F)(F)F)c1)N1c2ccccc2-n2cccc2C1c1cccnc1 (stereo unspecified) -23.7%, CSc1ncnc2c1ncn2CCCNCc1ccco1 -74.7%, O=C(CSc1ccc(Cl)cc1)NC1CC1 -72.4%, Cc1ccc([C@H]2N[C@]3(CCCN(Cc4ccccc4)C3=O)[C@H]3C(=O)N(Cc4ccccc4)C(=O)[C@@H]23)cc1 -54.9%, CCCc1c(C)nc2scc(-c3ccc(Cl)cc3)n2c1=O 4.2%, CC1CCCC(NC(=O)COC(=O)c2ccccc2C(=O)N(C)C2CCCCC2)C1C (stereo unspecified) -11.9%, COc1cccc(N2C(=O)CN(Cc3ccccc3)C2=S)c1 -35.3%, CCCc1ccc(S(=O)(=O)N2CCN(C(=O)c3cc(C)on3)CC2)cc1 1.12%, COCCCn1c(C(=O)NC2CCCCC2)cc2c(=O)n3cccc(C)c3nc21 27.2%, COc1ccc(/C=C2\SC(=S)N(CCC(=O)N3CCOCC3)C2=O)cc1OC -44.9%, CC1(C)NC(=O)N(CC(=O)Nc2ccc(-c3ccccc3)cc2)C1=O -25.4%, CCn1c(SCC(=O)NCC2CCCO2)nc2ccccc21 (stereo unspecified) 11%, O=C(COC(=O)CCc1c[nH]c2ccccc12)Nc1cccc(Cl)c1 -5.04%, CC(C)NC(=O)Nc1ccc2c(c1)C(=O)N([C@H](C)CO)C[C@H](C)[C@@H](CN(C)Cc1ccc(C(F)(F)F)cc1)OCCCC[C@@H](C)O2 -39.1%, CCN(CC)C(=O)C(C)N1c2cccc3cccc(c23)S1(=O)=O (stereo unspecified) 1.11%, O[C@H]1C[C@H](c2ccc(Cl)cc2)N(Cc2cccs2)C[C@@H]1n1cc(C2CC2)nn1 -12.1%, Cc1ccc(C(=O)OCC(=O)NC2CCCCCCC2)cc1C -30.5%, O=C(OCc1ccccc1)N1CCC2CC1c1cc(N3CCN(S(=O)(=O)c4cc(Cl)cc(Cl)c4)CC3)ccc12 (stereo unspecified) -22.3%, O=C(CCc1ccc(O)cc1)NN=Cc1cc(Br)ccc1O -4.34%, OCCC1CN(Cc2ccc3nsnc3c2)CCN1C1CCCCC1 (stereo unspecified) 19.4%, CCc1ccccc1NC(=O)CN1CCN(C(=O)c2cc(C3CC3)nn2-c2ccccc2)CC1 -23.3%, CCc1ccccc1OCC(=O)Nc1nnc(C2CC2)s1 -18.6%, Cc1ccc(-c2ccc(CN3C(C(C)C)C(=O)N(Cc4cn(CCC5OCCO5)nn4)CCS3(=O)=O)cc2)cc1 (stereo unspecified) -37.6%, CCOC(=O)c1cc(-c2sc(NC(=O)c3ccccc3)nc2C)n(Cc2ccccc2)n1 1.49%, CC(Sc1ccc(S(=O)(=O)N2CCN(C)CC2)cn1)C(=O)NC1CCCC(C)C1C (stereo unspecified) -21.5%, C[C@@H]1CN([C@@H](C)CO)C(=O)c2cc(NS(C)(=O)=O)ccc2O[C@@H](C)CCCCO[C@H]1CN(C)C(=O)Nc1ccc2c(c1)OCO2 -24.6%, CCCCCCN1C[C@H](O)[C@@H](n2cc(C3CC3)nn2)C[C@@H]1c1ccc(Cl)cc1 -33.6%, CCCCCCn1c(=O)n2n(c1=O)C[C@]1(OC(=O)NCc3ccc(OC)c(OC)c3)CN(S(=O)(=O)c3ccc(C)cc3)C[C@]1(O)C2 -93.1%, O=Nc1c(O)cc(O)c2ccccc12 -21.6%, COc1ccc([C@H]2N[C@]3(CCCN(CC4CCCCC4)C3=O)[C@H]3C(=O)N(C)C(=O)[C@@H]23)cc1 0.0546%, COc1ccc(-c2ccc(CN3C(CC(C)C)C(=O)N(Cc4cn(CC5CCCCC5)nn4)CCS3(=O)=O)cc2)cn1 (stereo unspecified) -11.8%, CCN(CC)C(=O)c1sc2nc(-c3ccccc3)ccc2c1N -3.88% [at 15.4 µM], c1ccc(Cn2nnc3c(NCC4CC4)ncnc32)cc1 2.75%, NC(CSC(c1ccccc1)(c1ccccc1)c1ccc(-c2ccccc2)cc1)C(=O)O (stereo unspecified) -9.82%, O=C(O)c1ccccc1NC(=O)c1ccccc1-c1ccccc1C(=O)O -12.9%, CC(OC(=O)c1cccnc1Cl)C(=O)NC1CCCCC1 (stereo unspecified) -7.18%, CCOc1ncccc1C(=O)Nc1ccc2c(c1)OCCO2 13.9%, CCN1C(=O)[C@H]2[C@@H](c3ccccc3)N[C@]3(CCCN(Cc4ccc(C)cc4)C3=O)[C@H]2C1=O 5.38%, COc1ccc(-c2cnc3c(c2)C(=O)N([C@H](C)CO)C[C@@H](C)[C@H](CN(C)Cc2ccccc2)O3)cc1 5.7%, O=C(c1ccc(CS(=O)Cc2ccccc2Cl)o1)N1CCN(c2ccccc2)CC1 (stereo unspecified) -29.9%, O=C(OCC(=O)N1CCCCCC1)c1cccc(Cl)c1Cl 7.89%, CCc1cc(C(=O)N(CC)CC(=O)Nc2c(F)cccc2F)sc1C -14.1%, Cc1cnc(NC(=O)Cn2cnc3c2c(=O)n(C)c(=O)n3C)s1 0.329% [at 15.4 µM], COC(=O)C[C@H]1C[C@@H]2c3cc(N(C)C)ccc3O[C@@H]2[C@H](CO)O1 -18.9%, CC(=O)Nc1ccc2c3c(ccc([N+](=O)[O-])c13)CC2 32.7%

Potency, active:
COc1cc2c(cc1OC)CN(C(C)C(=O)Nc1cccc(S(=O)(=O)N3CCOCC3)c1)CC2 (stereo unspecified) 10 µM, CC(=O)Nn1cc2c(=O)n(C)c(=O)n(C)c2c1 7.94 µM, COc1cccc2c1OCC(CN1CCN(C3CCCCC3)C(CCO)C1)=C2 (stereo unspecified) 7.94 µM, COc1ccc(C(=O)Nc2cccc(NC(=O)c3ccc(OC)cc3OC)n2)c(OC)c1 15.8 µM, Cn1c(=O)c2c(SCC(=O)NCC3CCCO3)nc(CC(C)(C)C)nc2n(C)c1=O (stereo unspecified) 14.1 µM, C=CCn1c2ccccc2c2nnc(SCc3[nH]c(=O)[nH]c3C(=O)CCCCC(=O)OCC)nc21 2 µM
